This is a sample that favours compounds with a hit; in the whole collection about 5.4% have one here.
FMDV inh – blocks foot and mouth disease virus | FMDV antiviral cell-based qHTS | Potency, µM (doses to about 57.9 µM), without a hit: at the highest dose activity change, negative = inhibition, actives largely listed as inhibitors | AID 1159524 | hit rate 1.2% among 410,000; calls by dose curve; tested in HEK293T cells; note: read-out not given here; nearly all actives have a fitted effect of over 45% in size
MARV entry inh – Marburg virus entry inhibition. hit rate 1.8% among 300,000. Marburg virus pseudotyped entry inhibition, cell reporter. Potency, µM (highest dose often 37.8 µM), for the others: at the highest dose activity change, negative = inhibition, actives largely listed as inhibitors. AID 540276; calls by dose curve; tested in HEK293 cells
Sm TGR inh – inhibitors of Schistosoma mansoni thioredoxin glutathione reductase; Q962Y6; purified TGR, DTNB reduction, TNB absorbance 405 nm; Potency, µM (top dose mostly 114 µM), without a hit: at the top dose activity change, negative = inhibition, actives largely listed as inhibitors; hit rate 3% among 360,000; AID 485364; active = well fitted inhibition curve with a large enough effect; inconclusive = small, poorly fitted or top-dose-only effect; inactive = no such curve, though single readings can be large or run the other way; note: nearly all actives have a fitted effect of over 60% in size
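TGR 20 nM + NADPH 100 uM (dispensed conc.), cpd preinc 15 min RT; start with NADPH (500 uM addition) then DTNB (15 mM addition). Kinetic TNB absorbance, 405 nm filter. Four-parameter Hill fit across titration.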
Lassa entry inh – inhibitors of Lassa virus binding or cell entry | Lassa virus pseudotype entry inhibition, cell reporter | Potency, µM (highest dose often 37.9 µM), for the others: at the top dose activity change, negative = inhibition, usual class: inhibitors | hit rate 1.2% among 300,000; calls by dose curve; tested in HEK293 cells; note: nearly all actives have a fitted effect of over 50% in size
Vaccinia mCherry – vaccinia inhibition (mCherry reporter); hit rate 0.63% among 310,000; Potency, µM (top dose mostly 36.5 µM), for the others: top-dose activity change, negative = inhibition, hits mostly inhibitors; Vaccinia virus mCherry reporter infection, fluorescence; calls by dose curve; tested in A549 cells; note: nearly all actives have a fitted effect of over 35% in size
VACV Venus inh – inhibitors of vaccinia virus (Venus reporter); Potency, µM (titrated, usually from 36.5 µM), for inactives: at the highest dose activity change, negative = inhibition, usual class: inhibitors; Vaccinia virus Venus reporter expression, fluorescence; AID 720580; hit rate 0.46% among 330,000; calls by dose curve; tested in A549 cells; note: nearly all actives have a fitted effect of over 30% in size
Starred values were filed as active, the others as inactive; i = inactive; ? = inconclusive; nt = no result given; [ ] = dose if it differs, or a comment. % is set by controls: 0 for no effect and ±100 for the full control effect; potency is the fitted concentration of half-maximal effect.

SMILES | FMDV inh | MARV entry inh | Sm TGR inh | Lassa entry inh | Vaccinia mCherry | VACV Venus inh
O=C(C1CCC1)N1CCc2cc(S(=O)(=O)Nc3ccc4c(c3)OCCO4)ccc21 | -20.5% | -25.8% | 6.6% | -2.4% | -29.4% | ?
Cn1c(=O)oc2cc(S(=O)(=O)N3CCCC(C(=O)N4CCN(c5ccccc5F)CC4)C3)ccc21 (configuration not stated) | 20µM* | 0.6%[46.1 µM] | -1.4% | 5.0%[46.1 µM] | -13.3% | -13.9%
COC(=O)C1=C(C)C(=O)[C@]2(O)c3ccccc3N(C)[C@]12C | nt | 18.2%[14.2 µM] | nt | nt | nt | nt
CCN(CC)C(=O)c1sc2c(c1C)c(=O)n(-c1ccc(C)c(C)c1)c(=O)n2CC(=O)Nc1ccc(F)cc1 | 0.0% | nt | -14.6% | 7.6%[46.1 µM] | -2.5% | -10.7%
CC(=O)[C@@H]1[C@@H]2C(=O)N(Cc3ccccc3)C(=O)[C@@H]2C2c3ccccc3C=CN21 (some centres not stated) | 8.0% | -7.5% | 44.7µM* | 5.0% | i | 0.0%
COc1ccc(N2CCN(CCCNC(=O)C3COc4ccc(OC)cc4C3)CC2)cc1 (configuration not stated) | -26.3% | nt | -13.4% | -24.7%[46.1 µM] | -8.5% | -19.6%
CCOC(NC(=O)c1ccccc1)C(NC(=O)c1ccccc1)OCC (configuration not stated) | 4.0% | 20.4% | 4.0% | 7.6% | nt | nt
CC1=CC(C)(C)Nc2ccc(OC(=O)c3cccnc3)cc21 | 28.2µM* | ? | -14.0% | ? | nt | nt
CCC(Oc1ccc2c(=O)c(-c3ccccc3OC)coc2c1)C(=O)OCc1ccccc1 (configuration not stated) | 20µM* | ? | 0.0% | -5.3% | i | -5.7%
Nc1ccc(C(=O)c2cccs2)cn1 | 8.5% | nt | 4.3% | nt | i | -10.8%
Cc1c(Cl)cccc1NC(=O)CCC(=O)N/N=C/c1ccc[nH]1 | 0.0% | 3.16µM* | ? | ? | ? | ?
CCn1c(SCC(=O)N/N=C/C=C\c2ccco2)nc2ccccc21 | 5.7% | ? | 22.4µM* | ? | -20.4% | -8.0%
CCc1nn2c(=O)cc(COC(=O)c3ccccc3NC(=O)c3cccs3)nc2s1 | -22.1% | nt | 4.7% | 1.2%[46.1 µM] | -19.8% | -15.3%
CCN(CC)c1ccc(/C=N/n2c(-c3ccccc3Br)n[nH]c2=S)cc1 | ? | ? | -14.8% | ? | -25.6% | -15.5%
OC1(c2ccc(F)cc2)CCNC1 (configuration not stated) | 12.1% | -7.0% | -19.6% | 9.3% | nt | nt
CN(C)S(=O)(=O)c1cccc(NC(=S)N/N=C/c2cccc(O)c2)c1 | ? | 11.0% | nt | -17.9% | nt | nt
Cc1nc(C)c(-c2ccc(SCC(=O)Nc3ccc(Br)cc3)nn2)s1 | -16.5% | nt | -10.4% | ? | -27.3% | -27.6%
Fc1ccc(N2CCN(c3ncnc4c3nc3n4CCCCC3)CC2)cc1 | 25.1µM* | nt | -2.1% | -8.9%[46.1 µM] | ? | ?
CC(=O)c1ccc(N2Cc3ccccc3C2=NC(=O)c2cccs2)cc1 | 1.7% | ? | -6.1% | 7.94µM* | -1.2% | -15.5%
CCOC(=O)N1CCN(C(=O)CS(=O)Cc2nc(-c3ccc(C)cc3)oc2C)CC1 (configuration not stated) | -9.5% | -4.7% | ? | nt | -7.1% | -21.2%
COCCCNC(=O)c1c[nH]c2ccc(S(=O)(=O)N3CCc4ccccc43)cc2c1=O | ? | ? | -12.9% | ? | ? | ?
COc1ccc(N=C2S/C(=C\c3ccco3)C(=O)N2CC(C)C)cc1 | -27.1% | 3.8% | 44.7µM* | ? | -3.5% | 8.4%
CSc1cccc(NC(=S)N2CCC(N(C)C3CCCCC3C)CC2)c1 (configuration not stated) | -19.9% | ? | 22.4µM* | -14.0% | -11.7% | -5.0%
CCn1cc(S(=O)(=O)c2cccc(Cl)c2)c(=O)c2cc(F)c(N3CCN(C)CC3)cc21 | 6.9% | nt | ? | -3.7%[46.1 µM] | -1.6% | -23.9%
NC(=O)N/N=C/c1sc(=O)n(-c2ccccc2)c1Cl | 22.8% | -1.2% | 31.6µM* | 8.1% | -14.6% | -4.0%
CCN(CC)S(=O)(=O)c1ccc2c(c1)c(=O)c(C(=O)N1CCN(c3ccc(OC)cc3)CC1)cn2C | 4.1% | 9.0%[46.1 µM] | -1.7% | -2.3%[46.1 µM] | -7.6% | -8.5%

Screens (PubChem)
